The panel holds about 79,000 compounds, 15% with a hit somewhere; the sample as a whole holds those more often. Rule as the data show it: active = growth inhibition above about 70%; inactive = the rest.
Key:
[1] = NCI Yeast Anticancer Drug Screen. Data for the rad50 strain (AID 155);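 also: 0% = growth of vehicle-only cultures of the same strain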; details: S. cerevisiae rad50 strain growth inhibition; at 50.0 µM; stronger effect = higher value
In short: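 Yeast carrying a defined DNA repair defect were exposed to test compounds, and growth was compared with vehicle-treated controls to give percent inhibition.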

[2] = NCI Yeast Anticancer Drug Screen. Data for the mec2-1 strain (AID 157); details: S. cerevisiae mec2-1 strain, at 50.0 µM, stronger effect = higher value
In short: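 Readout is yeast growth inhibition, normalised to vehicle-treated controls, in the mec2-1 strain exposed to compound.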

[3] = NCI Yeast Anticancer Drug Screen. Data for the sgs1 mgt1 strain (AID 161);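 also: 0% = growth of cultures given vehicle only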; details: S. cerevisiae sgs1 mgt1 strain, at 50.0 µM, stronger effect = higher value
In short: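 Compounds are added to genetically altered yeast, and growth is compared with cultures given vehicle alone to give percent inhibition.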

[4] = NCI Yeast Anticancer Drug Screen. Data for the cln2 rad14 strain (AID 165);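 also: 0% = growth equal to vehicle treated cultures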; details: S. cerevisiae cln2 rad14 strain, at 50.0 µM, stronger effect = higher value
In short: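 Relative to vehicle controls, growth inhibition of compound-treated cln2 rad14 yeast was recorded.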

[5] = NCI Yeast Anticancer Drug Screen. Data for the bub3 strain (AID 167); details: S. cerevisiae bub3 mutant strain, at 50.0 µM, stronger effect = higher value
In short: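 Compounds were applied to a genetically altered yeast strain carrying a cell-cycle control defect. Growth inhibition was scored against vehicle-treated controls.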

[6] = NCI Yeast Anticancer Drug Screen. Data for the mlh1 rad18 strain (AID 175); details: S. cerevisiae mlh1 rad18 strain growth inhibition; at 50.0 µM; stronger effect = higher value
In short: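 Test agents were incubated with a yeast strain of defined genotype (DNA damage repair defect). Inhibition of growth was derived by comparison with vehicle-exposed cultures.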

Measured: growth inhibition

CCCCCCCCCC1OCCC(C)O1 (configuration not stated)
inactive: [1] 20.2% | [2] 9.95% | [3] -0.6% | [4] -20.9% | [5] 9.5% | [6] 21.2%

NC12CC3CC(C1)CC(C(=O)O)(C3)C2
inactive: [1] 1.65% | [2] 3.05% | [3] -2.75% | [4] 3.45% | [5] 6.7% | [6] -7.1%

O=[N+]([O-])c1ccc(N=Nc2c(O)[nH]c3ccc(Br)cc23)cc1
inactive: [1] 22.4% | [2] -20.2% | [3] 14.3% | [4] 10.8% | [5] -15.4% | [6] 15.3%

COc1cc(OC)c2c3c(OC)cc(OC)c4c(=O)c(O)c(C[C@@H](C)O)c(c5c(C[C@@H](C)O)c(O)c(=O)c1c25)c43
inactive: [1] 66.8% | [2] 46.4% | [3] 37% | [4] -4.45% | [5] 34.4% | [6] 54.9%

CC(=O)c1cc2c(cc1C(C)C)C(C)(C)C(C)CC2(C)C (configuration not stated)
inactive: [1] -19.6% | [2] -19.2% | [3] 13.8% | [4] 29.4% | [5] -41.9% | [6] 17.4%

CC12CCCCC1C1=C(CCCC1)CC2 (configuration not stated)
inactive: [1] -4.1% | [2] -4.95% | [3] -5.35% | [4] 9.4% | [5] 6.7% | [6] -17.6%

CCN(CC)C(=S)Nc1ccc(-c2cc3ccc(O)cc3oc2=O)cc1
inactive: [1] -6.95% | [2] 11.6% | [3] -5.45% | [4] 32.9% | [5] 18.2% | [6] 6.15%

O=C(COc1cc(Cl)c(Cl)cc1Cl)Nc1ccc(N=Nc2ccccc2)cc1
inactive: [1] 2% | [2] 3.55% | [3] -12.6% | [4] -9.55% | [5] 2.75% | [6] -7.95%

O=C(O)c1cccc(S(=O)(=O)NCCO)c1
inactive: [1] -11.3% | [2] -8.25% | [3] -20.8% | [4] -1.9% | [5] -36.1% | [6] 8.5%

O=C(Nc1cc(-c2ccccc2)nn1-c1ccccc1)c1ccc(Cl)cc1
inactive: [1] -16.4% | [2] -19.9% | [3] -17.8% | [4] 15.2% | [5] -29.1% | [6] -9.65%

C[N+]1(C)CCCC1
inactive: [1] 24.5% | [2] 5.5% | [3] 24.2% | [4] 7.6% | [5] 35.5% | [6] 16.1%

CC(C)NC(=O)c1ccccc1-[s+]1c2ccccc2c(=O)n1C(C)C (configuration not stated)
inactive: [1] 22% | [2] 1.15% | [3] -11.7% | [4] 3.9% | [5] -2.95% | [6] 9.3%

S=C1SCN(C2CCCCCCCCCCC2)CN1C1CCCCCCCCCCC1
inactive: [1] -52.5% | [2] -29.1% | [3] -17.9% | [4] -3.7% | [5] -20% | [6] -40.5%

CSc1ccc(OC(=O)C(C)NC(=O)C(CO)NC(=O)OCc2ccccc2)cc1 (configuration not stated)
inactive: [1] 5.85% | [2] 1.55% | [3] -1.05% | [4] -2% | [5] -1.6% | [6] 15.2%

O=C(Cc1nc2ccccc2nc1CC(=O)c1cccnc1)c1cccnc1
inactive: [1] 6.45% | [2] 18.4% | [3] 16.1% | [4] 23.1% | [5] -3.55% | [6] 25.9%

Nc1nc(Sc2ccc([N+](=O)[O-])c3nonc23)c2ncn(C3OC(CO)C(O)C3O)c2n1 (configuration not stated)
inactive: [1] -0.7% | [2] -11.3% | [3] 3% | [4] 26.6% | [5] -6.3% | [6] 11.9%

Cc1cccc2c1C1C(CC2=O)C(=O)c2ccccc2C1C (configuration not stated)
inactive: [1] 7% | [2] -17.8% | [3] 3.5% | [4] 8.9% | [5] 11.6% | [6] 11.5%

CC(=O)OCC(C)(C)COC(C)=O
inactive: [1] 2.6% | [2] 1.65% | [3] -11.6% | [4] -7.9% | [5] -5.25% | [6] -11.2%

O=C(/C=C\c1ccc(/C=C\C(=O)c2ccccc2O)cc1)c1ccccc1O
inactive: [1] 8.5% | [2] -13.3% | [3] -8.75% | [4] -3.75% | [5] 22.2% | [6] -23.3%

Nc1ccc(Br)cc1C(=O)O
inactive: [1] 4.2% | [2] -1.15% | [3] -17.4% | [4] -3.2% | [5] 23.6% | [6] -3.3%

COc1ccc2c(c1)CC/C2=N/O
inactive: [1] -10.7% | [2] 3.05% | [3] -4.5% | [4] -21.3% | [5] -22.8% | [6] 2.1%

Cc1c(C2CC(=O)N(c3ccccc3)C2=O)c2ccccc2n1C (configuration not stated)
inactive: [1] -6.25% | [2] -6% | [3] -7.4% | [4] -33.7% | [5] 1.85% | [6] -8.25%

O=C1O[C@@H](c2ccc3c(c2)OCO3)C2C(=O)O[C@@H](c3ccc4c(c3)OCO4)C12 (some centres not stated)
inactive: [1] 13.5% | [2] 8.95% | [3] -8.15% | [4] 19.4% | [5] 2.6% | [6] 21.7%

CCOC(=O)CNC(=O)C(CSSCC(NC(=O)OCc1ccccc1)C(=O)OC)NC(=O)C(NC(=O)OCc1ccccc1)C(C)C (configuration not stated)
inactive: [1] 7.65% | [2] 21.3% | [3] 14.5% | [4] -1.65% | [5] -11.7% | [6] 56.6%

CCc1ccc(/C(C#N)=C/c2cccc3ccccc23)cc1
inactive: [1] 2.45% | [2] -11.1% | [3] -0.6% | [4] -1.9% | [5] 4.05% | [6] -5.25%

CCN(CC)C(=O)c1ccc(C(C)C)cc1
inactive: [1] 20.4% | [2] 14.8% | [3] 27.9% | [4] 6.6% | [5] 18.3% | [6] 25.8%

CC(C)c1ccc(C(C)C)c(Cl)c1
inactive: [1] 43.7% | [2] 13.9% | [3] 16.4% | [4] 7.95% | [5] -12.6% | [6] 12.5%

CS(=O)c1ccc(C(F)(F)F)cc1C(=O)O (configuration not stated)
inactive: [1] -3.3% | [2] 9.95% | [3] 9.7% | [4] -24.4% | [5] -20.5% | [6] 9.85%

CCN(CC)C(=O)c1c(-c2ccccc2)nc(-c2ccccc2)c(C(=O)N(CC)CC)c1Cl
inactive: [1] 42% | [2] 14.6% | [3] 21.6% | [4] 21.6% | [5] 1.05% | [6] 27.8%

O=[N+]([O-])c1cccc(C2=NOC3CCCC23)c1 (configuration not stated)
inactive: [1] 17.6% | [2] -7.6% | [3] 15.2% | [4] 13.8% | [5] -8.3% | [6] 16.9%

CC(C)C(NC(=O)C1CSC(C)(C)N1C=O)C(=O)O (configuration not stated)
inactive: [1] -1.6% | [2] -0.1% | [3] -3.3% | [4] -8.35% | [5] 6.55% | [6] 2.25%

COc1nc2c(nc(N)n2C2OC(CO)C(O)C(O)C2O)c(=O)[nH]1 (configuration not stated)
inactive: [1] -26.4% | [2] -8% | [3] -1.5% | [4] 3.45% | [5] 0.95% | [6] 20.9%

O=[N+]([O-])c1ccc(-c2ccccc2-c2ccccc2)cc1
inactive: [1] 3.9% | [2] -2.8% | [3] 8.25% | [4] -38.1% | [5] 3.5% | [6] -22.9%

CC1=C(O)CC(=O)C1
inactive: [1] -14% | [2] -8.8% | [3] -6.9% | [4] 0.2% | [5] 6.4% | [6] -9.45%

C[N+](C)(C)C1CCC1
inactive: [1] -2.4% | [2] -4.75% | [3] -1.75% | [4] 8.35% | [5] -15.1% | [6] 5.7%

COc1cc(C(O)C(=O)c2cnc3cc([N+](=O)[O-])ccc3n2)ccc1O (configuration not stated)
inactive: [1] 24.8% | [2] 11.3% | [3] -10.8% | [4] 2.15% | [5] -19% | [6] -1.95%

OC1CC2CCC(C1)N2c1ccccc1 (configuration not stated)
inactive: [1] 2.35% | [2] 4.95% | [3] 16.6% | [4] -29.9% | [5] 19.1% | [6] 14.3%

Cc1ncc(CSC(=N)N)n1Cc1ccccc1
inactive: [1] -33.6% | [2] -11.4% | [3] -6.55% | [4] -17.6% | [5] -11.1% | [6] -23.9%

CC(=O)NCCCCCC(=O)O
inactive: [1] 38.9% | [2] 2.45% | [3] 11.9% | [4] 10.7% | [5] -2.65% | [6] 20.7%

O=C(C[n+]1csc2ccccc21)c1ccc(I)cc1
inactive: [1] -15.3% | [2] -0.65% | [3] -9.15% | [4] -12.8% | [5] -4.8% | [6] 20.4%

CCO/C=C1/N=C(c2ccc(OC)c(OC)c2)OC1=O
inactive: [1] -6.3% | [2] 5.6% | [3] 18.6% | [4] -67.8% | [5] -7.2% | [6] 12.2%

N#Cc1ccccc1-c1ccccc1/C=C/C(=O)O
inactive: [1] -20.4% | [2] -5.9% | [3] -9.5% | [4] 11.8% | [5] -8% | [6] 12.4%
